Results filed as inconclusive are left out. Activity calls are given as the source filed them. Unless noted, calls come from the whole dose curve; as a rule, active = well fitted curve in the direction sought with a large enough effect; inconclusive = small, poorly fitted or top-dose-only effect, or another doubt; inactive = no such curve, though single readings can be large; an effect the other way counts as inactive or inconclusive.
Experiments:
[1] = molecular target: Cytochrome P450 2C19 (Homo sapiens) (UniProt P33261); assay: qHTS Assay for Inhibitors and Substrates of Cytochrome P450 2C19 (AID 899); note: nearly all actives have a fitted effect of over 60% in size; note: potency is the fitted concentration of half-maximal effect; for activity, negative = inhibition: % is set by controls: 0 for no effect and ±100 for the full control effect
In short: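 Luminescence readout of luciferin formed from 10uM Luciferin-H EGE (KM level) by 5 nM CYP2C19 in 50mM KPO4. 60 min NADPH-driven reaction at 37C after 10 min compound preincubation; data scaled to 57uM ketoconazole inhibition.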

[2] = molecular target: Cytochrome P450 2D6 (Homo sapiens) (UniProt P10635); assay: qHTS Assay for Inhibitors and Substrates of Cytochrome P450 2D6 (AID 891); note: potency is the fitted concentration of half-maximal effect; nearly all actives have a fitted effect of over 60% in size
In short: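 Human CYP2D6 (5 nM) with 30 uM Luciferin-ME EGE (at Km) in 100 mM KPO4, compound preincubated 10 min, then NADPH regeneration system for 60 min at room temperature. Luciferin read by luminescence; normalized to 1.43 uM quinidine.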

[3] = Confirmation and Secondary Assay for Modulators of Hemoglobin Beta Chain Splicing at IVS2 654 locus (AID 910);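 note: HeLa cells stably carrying EGFP split by mutant beta-globin IVS2-654 intron; per-well total GFP intensity by laser scanning cytometry after 2-day treatment; % of control where 0% means no effect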
In short: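 Readout: per-well total peak green fluorescence (488 nm ex, 500–520 nm em) from objects 5–250 µm, reflecting correct splicing of an EGFP-654 reporter. Compounds were applied for 2 days at 37 °C to overnight-plated HeLa EGFP-654 cells; controls were DMSO and 500 nM IVS2-654 PNA.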

[4] = Confirmation and Secondary Assay for Modulators of Hemoglobin Beta Chain Splicing at IVS2 705 locus (AID 930);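 note: HeLa cells stably expressing the EGFP-705 splicing reporter; GFP fluorescence per well restored by corrected splicing of the IVS2-705 intron in EGFP; % of control where 0% means no effect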
In short: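 Stable HeLa line with EGFP disrupted by mutant beta-globin intron 2 (705). Overnight attachment, then 2 days of compound at 37C, 5% CO2. Signal: peak GFP intensity summed over objects 5-250 µm.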

[5] = qHTS Assay for Identification of Small Molecule Agonists for Hypoxia Response Element Signaling Pathway (AID 914; active = well fitted activation curve with a large enough effect in the signal ratio, with a control signal flat, not every such curve was filed as active; the % refers to the signal ratio; note: potency is the fitted concentration of half-maximal effect; for activation: % of control where 0% means no effect); details: ME-180 (cervical carcinoma) HRE-bla reporter, beta-lactamase ratio, CoCl2, 17 h; activation: stronger effect = higher value
In short: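 Reporter activity (beta-lactamase, CCF4 460nm/530nm ratio) in HRE-bla ME-180 cells is recorded after 17 h compound exposure with EC50 CoCl2 at 37 degrees Celsius. AC50 values come from titration data.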

[6] = molecular target: Cytochrome P450 2C9 (Homo sapiens) (UniProt P11712); assay: qHTS Assay for Inhibitors and Substrates of Cytochrome P450 2C9 (AID 883); note: nearly all actives have a fitted effect of over 60% in size; note: potency is the fitted concentration of half-maximal effect; for activity change, negative = inhibition: % is set by controls: 0 for no effect and ±100 for the full control effect
In short: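 Luminescent read-out of deoxyluciferin hydroxylation, normalized to 57uM sulphaphenazole (AC100). Reaction: 10nM enzyme, 100uM Luciferin-H (equal to KM), 25mM KPO4, 10 min compound preincubation, then 60 min with NADPH regeneration, both at 37C.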

[7] = NCATS anti-infectives library activity on HEK293 viability as a counter-qHTS vs the C. elegans viability qHTS (AID 1745854); note: % is set by controls: 0 for no effect and ±100 for the full control effect
In short: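 HEK293 cells, 1500 per well, exposed 24 hr at 37C in 5% CO2 to compounds in a 1:5 titration, up to 41.7 uM final. Viability read as CellTiter-Glo luminescence after 10 min at room temperature.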

[8] = molecular target: ATP-dependent 6-phosphofructokinase (Trypanosoma brucei brucei) (UniProt O15648); assay: qHTS Assay to Find Inhibitors of T. brucei phosphofructokinase: hit validation (AID 492961);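 note: luminescence reports ADP formed as PFK phosphorylates fructose-6-phosphate with ATP; % is set by controls: 0 for no effect and ±100 for the full control effect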
In short: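 ADP-Glo luminescence read-out of ADP formed by 1.25 nM PFK from 0.1 mM ATP and 0.5 mM F6P (TEA pH 8.0, 45 min, RT). Compounds titrated; activity normalized to no-enzyme and full-enzyme controls.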

[9] = qHTS profiling for inhibitors of Plasmodium falciparum proliferation (AID 504749);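 note: 0% = DMSO vehicle and full inhibition = artemisinin control; nearly all actives have a fitted effect of over 60% in size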; details: P. falciparum in erythrocytes, SYBR Green DNA, 72 h, at 12.8 µM (top of the series)
In short: (§1)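 Three-day growth assay of blood-stage parasites in erythrocytes (0.3% parasitemia, 2.5% hematocrit) at 37 C, 5% CO2, quantified by SYBR Green DNA staining after overnight detergent lysis.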

[10] = test system: AS120; assay: as above; details: P. falciparum in erythrocytes, SYBR Green DNA, 72 h; series mostly up to 28.7 µM
In short: as §1

[11] = test system: ATS189; assay: as above; details: P. falciparum in erythrocytes, SYBR Green DNA, 72 h; series mostly up to 28.7 µM
In short: as §1

[12] = test system: CP191; assay: as above; details: P. falciparum in erythrocytes, SYBR Green DNA, 72 h; series mostly up to 28.7 µM
In short: as §1

[13] = test system: CP192; assay: as above; details: P. falciparum in erythrocytes, SYBR Green DNA, 72 h; series mostly up to 28.7 µM
In short: as §1

[14] = test system: CP194; assay: as above; details: P. falciparum in erythrocytes, SYBR Green DNA, 72 h; series mostly up to 28.7 µM
In short: as §1

[15] = test system: CP203; assay: as above; details: P. falciparum in erythrocytes, SYBR Green DNA, 72 h; series mostly up to 28.7 µM
In short: as §1

[16] = test system: CP247; assay: as above; details: P. falciparum in erythrocytes, SYBR Green DNA, 72 h; series mostly up to 28.7 µM
In short: as §1

[17] = test system: CP291; assay: as above; details: P. falciparum in erythrocytes, SYBR Green DNA, 72 h; series mostly up to 28.7 µM
In short: as §1

[18] = test system: PC49; assay: as above; details: P. falciparum in erythrocytes, SYBR Green DNA, 72 h; series mostly up to 28.7 µM
In short: as §1

[19] = test system: TAB113; assay: as above; details: P. falciparum in erythrocytes, SYBR Green DNA, 72 h; series mostly up to 28.7 µM
In short: as §1

[20] = test system: W2; assay: as above; details: P. falciparum in erythrocytes, SYBR Green DNA, 72 h; series mostly up to 28.7 µM
In short: as §1

Chain of Cytochrome P450 2C9 (Homo sapiens) (P11712 whole entry, looked up): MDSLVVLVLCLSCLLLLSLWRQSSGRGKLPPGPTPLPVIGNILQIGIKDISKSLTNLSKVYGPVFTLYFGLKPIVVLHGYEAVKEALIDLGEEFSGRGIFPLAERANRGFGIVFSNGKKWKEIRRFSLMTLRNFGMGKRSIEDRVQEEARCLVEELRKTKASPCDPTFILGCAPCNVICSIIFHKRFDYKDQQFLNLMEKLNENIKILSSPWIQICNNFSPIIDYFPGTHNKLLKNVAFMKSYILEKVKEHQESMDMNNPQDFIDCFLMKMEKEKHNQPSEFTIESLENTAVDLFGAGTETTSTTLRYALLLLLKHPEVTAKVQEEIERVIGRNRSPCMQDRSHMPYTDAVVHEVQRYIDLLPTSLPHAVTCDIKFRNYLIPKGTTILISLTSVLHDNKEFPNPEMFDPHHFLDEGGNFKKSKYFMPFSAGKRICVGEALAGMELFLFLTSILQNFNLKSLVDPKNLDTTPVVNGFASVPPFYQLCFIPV
Chain of Cytochrome P450 2D6 (Homo sapiens) (P10635 whole entry, looked up): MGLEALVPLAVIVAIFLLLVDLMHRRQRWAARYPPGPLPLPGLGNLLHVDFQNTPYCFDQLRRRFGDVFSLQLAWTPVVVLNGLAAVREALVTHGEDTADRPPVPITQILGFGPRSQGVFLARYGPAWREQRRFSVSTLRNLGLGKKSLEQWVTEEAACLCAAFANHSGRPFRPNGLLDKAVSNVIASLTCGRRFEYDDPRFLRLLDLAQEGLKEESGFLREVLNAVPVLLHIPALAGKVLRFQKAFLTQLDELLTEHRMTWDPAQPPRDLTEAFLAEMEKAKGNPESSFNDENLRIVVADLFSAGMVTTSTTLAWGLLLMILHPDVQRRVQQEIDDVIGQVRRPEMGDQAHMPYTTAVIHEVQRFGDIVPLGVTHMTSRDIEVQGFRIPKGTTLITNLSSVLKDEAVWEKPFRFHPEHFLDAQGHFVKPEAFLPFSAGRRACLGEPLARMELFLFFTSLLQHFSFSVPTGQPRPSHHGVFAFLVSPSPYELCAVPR
Chain of Cytochrome P450 2C19 (Homo sapiens) (P33261 whole entry, looked up): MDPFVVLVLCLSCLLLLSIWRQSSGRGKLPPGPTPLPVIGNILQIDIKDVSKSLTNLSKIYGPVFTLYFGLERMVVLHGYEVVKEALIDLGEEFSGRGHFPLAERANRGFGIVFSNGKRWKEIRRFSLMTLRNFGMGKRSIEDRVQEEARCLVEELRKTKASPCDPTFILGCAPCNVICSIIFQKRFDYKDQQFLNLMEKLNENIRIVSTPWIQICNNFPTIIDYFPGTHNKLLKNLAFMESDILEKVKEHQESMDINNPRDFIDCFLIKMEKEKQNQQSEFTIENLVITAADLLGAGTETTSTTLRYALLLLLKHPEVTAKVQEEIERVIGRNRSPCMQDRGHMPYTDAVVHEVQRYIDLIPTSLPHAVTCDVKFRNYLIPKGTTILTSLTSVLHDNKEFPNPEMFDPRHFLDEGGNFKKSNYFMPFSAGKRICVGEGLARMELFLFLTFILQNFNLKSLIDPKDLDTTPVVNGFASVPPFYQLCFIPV
Chain of ATP-dependent 6-phosphofructokinase (Trypanosoma brucei brucei) (O15648 whole entry, looked up): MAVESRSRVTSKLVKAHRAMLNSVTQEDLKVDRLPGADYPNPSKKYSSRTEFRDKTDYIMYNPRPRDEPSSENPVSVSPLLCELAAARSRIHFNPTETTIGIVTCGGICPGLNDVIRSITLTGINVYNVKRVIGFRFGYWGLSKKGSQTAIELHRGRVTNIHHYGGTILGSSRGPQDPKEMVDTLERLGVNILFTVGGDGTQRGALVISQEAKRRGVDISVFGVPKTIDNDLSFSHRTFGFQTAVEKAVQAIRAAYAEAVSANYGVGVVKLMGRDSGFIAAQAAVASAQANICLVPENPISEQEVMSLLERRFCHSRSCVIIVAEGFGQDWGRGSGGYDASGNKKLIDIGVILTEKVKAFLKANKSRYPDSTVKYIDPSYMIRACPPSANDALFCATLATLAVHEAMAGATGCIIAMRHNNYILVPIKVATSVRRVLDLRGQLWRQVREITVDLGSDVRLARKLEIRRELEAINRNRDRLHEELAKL

With `COc1ccccc1-c1cc(NCc2cccc(C)c2)ncn1` the Potency [1] was 3.98 µM (active).

In the case of `COc1ccccc1CNc1ccnc(-c2ccc3c(c2)OCO3)n1`, the Potency [2] is reported as 0.794 µM (active), the outcome [3] is reported as “inactive” and the outcome [4] is reported as “inactive”.

With `Cc1cccc(CNc2nc(-c3ccc4c(c3)OCO4)nc3ccccc23)c1` the Potency [1] was 3.16 µM (active) and the activation [5] was 6.93% (inactive).

With `O=c1c(-c2cc(F)cc(F)c2)nc2cnc(N3CCNCC3)nc2n1Cc1cccs1` the Potency [6] was 3.98 µM (active).

In the case of `O=c1cnc2cnc(Oc3cccc(Cl)c3)nc2n1Cc1ccc(F)cc1`, the Potency [6] is reported as 7.94 µM (active).

In the case of `CC(C)=CCC1=C(O)c2ccccc2C(=O)C1=O`, the outcome [3] is reported as “inactive”, the outcome [4] is reported as “inactive” and the Potency [7] is reported as “inactive”.

With `Oc1ccc(/C=C\c2cc(O)cc(O)c2)cc1` the outcome [3] was “inactive”, the outcome [4] was “inactive” and the outcome [8] was “inactive”. For the same compound, the activity, negative = inhibition ([9]; parasite line A) was 3.83% (inactive), the activity, negative = inhibition ([9]; parasite line B) was -0.952% (inactive) and the Potency [10] was “inactive”. The Potency [11] was “inactive”, the Potency [12] was “inactive” and the Potency [13] was “inactive”. For the same compound, the Potency [14] was “inactive”, the Potency [15] was “inactive” and the Potency [16] was “inactive”. The Potency [17] was “inactive”, the Potency [18] was “inactive” and the Potency [19] was “inactive”. The Potency [20] was “inactive”.

With `CN(C)c1ncc2nc(-c3cccs3)c(=O)n(C[C@H]3CCCO3)c2n1` the activation [5] was -3.72% (inactive).

For `FC(F)(F)c1ccccc1-c1nc(N2CCOCC2)c2ccccc2n1`, the activation [5] was 9.18% (inactive).

With `Cc1noc(C)c1-c1cc(NC2CCNCC2)ncn1` the activity change, negative = inhibition [6] was 23.1% [at 2.29 µM] (inactive) and the Potency [1] was “inactive”.

In the case of `CN(C)c1ncc2nc(-c3cc(F)cc(F)c3)c(=O)n(CCC#N)c2n1`, the Potency [6] is reported as “inactive”.

In the case of `COCCn1c(=O)c(C)nc2cnc(N3CCN(C)CC3)nc21`, the Potency [6] is reported as “inactive”.

With `COc1ccc(Oc2ncc3nc(C)c(=O)n(C[C@H]4CCCO4)c3n2)cc1` the activation [5] was -5.29% (inactive).

For `Cc1noc(C)c1-c1cncnc1N(C)Cc1ccco1`, the Potency [1] was 2.51 µM (active).

With `Cn1cc(-c2nc3cnc(N4CCOCC4)nc3n(C3CC3)c2=O)c2ccccc21` the Potency [1] was “inactive”.

For `COCCn1c(=O)cnc2cnc(Oc3ccccc3)nc21`, the activation [5] was 10.1% (inactive).

In the case of `O=c1c(CCc2ccccc2)nc2cncnc2n1Cc1ccc(F)cc1`, the Potency [6] is reported as 7.94 µM (active) and the Potency [1] is reported as 6.31 µM (active).

For `CCNc1ncc2ncc(=O)n(C3CC3)c2n1`, the Potency [6] was “inactive”.

For `CN(C)c1ncc2nc(-c3cccc(C#N)c3)c(=O)n(CCC#N)c2n1`, the Potency [6] was “inactive”.

For `COc1ccc(-c2nc3cnc(N4CCOCC4)nc3n(C[C@H]3CCCO3)c2=O)cc1`, the Potency [6] was “inactive”.

In the case of `Cn1cc(-c2nc3cnc(N4CCNCC4)nc3n(C)c2=O)c2ccccc21`, the Potency [6] is reported as 7.94 µM (active).

With `COc1cccc(-c2nc(NCc3ccccc3)c3ccccc3n2)c1` the Potency [6] was 1.26 µM (active).

In the case of `O=c1c(-c2cccs2)nc2cncnc2n1Cc1ccccc1`, the Potency [6] is reported as 1.26 µM (active).

For `Cc1nc2cnc(N(C)C)nc2n(C2CC2)c1=O`, the activation [5] was 9.86% (inactive).

With `Cc1nc2cncnc2n(Cc2ccccc2)c1=O` the Potency [1] was 0.158 µM (active).

In the case of `CNc1ccnc(-c2ccccc2OC)n1`, the Potency [2] is reported as 5.01 µM (active) and the activation [5] is reported as 7.18% (inactive).

For `c1ccc(Nc2cc(-c3ccoc3)ncn2)cc1`, the activity change, negative = inhibition [6] was -13.3% [at 2.29 µM] (inactive), the Potency [1] was 7.94 µM (active) and the activation [5] was -8.49% (inactive).

In the case of `CCNc1ncc2nc(-c3cn(C)c4ccccc34)c(=O)n(Cc3cccc(OC)c3)c2n1`, the Potency [5] is reported as 1.58 µM (active).

With `Fc1ccc(Nc2ncncc2-c2ccccc2C(F)(F)F)cc1` the Potency [1] was 7.94 µM (active).

With `CN(C)c1ncc2nc(-c3ccccc3)c(=O)n(-c3ccccc3)c2n1` the Potency [5] was 0.631 µM (active).

For `CN1CCN(c2ncncc2-c2ccc(C(=O)N(C)C)cc2)CC1`, the Potency [2] was 0.251 µM (active).

For `COCCNc1ncncc1-c1c(C)noc1C`, the activity change, negative = inhibition [6] was 23.1% [at 2.29 µM] (inactive).

For `COc1ccc(-c2nc3cnc(Nc4ccccc4)nc3n(Cc3cccs3)c2=O)cc1`, the Potency [5] was 3.16 µM (active).

From PubChem BioAssay (NCATS)
